Assay results reported in PubChem BioAssay AID647 (Vanderbilt High Throughput Screening Facility, 2007).
Hit rate of the full screen: of about 2,200 compounds, about 1,400 (64%) were called active. The set was probably picked from earlier hits. Only a sample is shown. A number with no mark means an inactive call.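 Rule for the calls: active = luminescence in either replicate above plate mean of wells with a partly effective reference agonist dose plus 3 SD; inactive = the rest.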

Assay: isoproterenol-driven CRE-luciferase response modulation in HEK293 cells, confirmation, counter-screen for D1 allosteric modulator project, cell-based, secondary assay 2, luminescence (AID 647);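 note: isoproterenol raises cAMP through native beta-adrenoceptor Gs so signal bypasses D1; raw luminescence counts from the Envision reader with one value per duplicate well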
Conditions: isoproterenol EC30 counter-screen, at 10 µM, hits give high values

Compound | luminescence
C=CCn1cnc2scc(-c3ccccc3)c2c1=O | 3500 (active)
CC1Oc2ccccc2N(Cc2cccnc2)C1=O (centres undefined) | 2840 (active)
CCCn1c(=NC(C)=O)c(C(=O)OCC)cc2c(=O)n3ccccc3nc21 | 2650
CC(=O)OC(C)C[N+](C)(C)C (centres undefined) | 2500
COc1ncnc2sc3c(c12)CCCC3 | 2970
CCOC(=O)c1cc2n(c1C)-c1ccccc1C2=O | 3830 (active)
Cn1c(/C(C#N)=C2/CCCCCN2)nc2ccccc21 | 3990 (active)
COc1ccc(-c2nn3c(-c4ccccc4)nnc3s2)cc1OC | 8440 (active)
CC(=O)c1ccc(Oc2cc(C)nc(-n3nc(C)cc3C)n2)cc1 | 6880 (active)
Cc1cc(C(F)(F)F)nn1-c1nc(-c2ccco2)cc(C(F)(F)F)n1 | 3340 (active)
c1ccc2c(NCC3CCCO3)nc(-c3ccncc3)nc2c1 (centres undefined) | 3220 (active)
COc1ccc(-c2nnco2)cc1OC | 3030 (active)
COc1ccc(CCNC(=O)c2cc3sccc3n2C)cc1OC | 3110
CCCSc1nc2c(c(=O)[nH]c(=O)n2C)n1CCc1ccccc1 | 6090 (active)
O=C(C1CCC1)N1CCc2cc(S(=O)(=O)NCc3cccnc3)ccc21 | 3060
CCCCSc1nc2c(c(=O)n1CC)SC(C)C2 (centres undefined) | 2820
Cn1c(=O)c2cn(-c3cccc4ccccc34)cc2n(C)c1=O | 3300 (active)
CCCCNc1nc2ccccc2nc1NS(=O)(=O)c1cccs1 | 3780 (active)
COC(=O)C(C)C1Sc2ccccc2NC1=O (centres undefined) | 3160
CCCc1nc(N)nc2c1C(=O)CC(C)(C)C2 | 4320 (active)
CCC(=O)NC(=Nc1nc2ccccc2s1)NC(=O)CC | 3180
CN1CCN(CC(O)COCc2ccc3c(c2)OCO3)CC1 (centres undefined) | 5380
COc1ccc(CCNC(=O)CCn2c(=O)oc3ccccc32)cc1OC | 3400 (active)
COc1ccc(Nc2oc(-c3ccccc3Cl)nc2C#N)cc1 | 3960 (active)
COc1ccc(NC(=O)C2CCCN(S(=O)(=O)c3cccc4cccnc34)C2)cc1OC (centres undefined) | 3940 (active)
CCn1nc(C(=O)OCC(=O)N2c3ccccc3CC2C)c2ccccc2c1=O (centres undefined) | 2840
CCOc1ccc(Nc2oc(Cc3ccccc3)nc2C#N)cc1 | 5850 (active)

Compound | luminescence
COC(=O)C1=C(C)NC2=C(C(=O)c3ccccc32)C1c1ccc(-c2ccc(C(=O)O)cc2)o1 (centres undefined) | 2560
O=C(NCc1ccco1)c1cnn2c(C(F)(F)F)cc(-c3ccco3)nc12 | 3240
COc1ccc(CCNc2ncnc3nc[nH]c23)cc1OC | 3430 (active)
Cn1c(=O)c2[nH]c(NCC3CCCO3)nc2n(-c2ccccc2)c1=O (centres undefined) | 2780
CCOc1ccc(Cn2c(SCCCCC#N)nc3c2c(=O)n(C)c(=O)n3C)cc1OCC | 5750 (active)
CCCS(=O)(=O)N1CCC(C(=O)NCCc2ccc(OC)c(OC)c2)CC1 | 2720
COc1ccc(S(=O)(=O)N(C)CC(=O)Nc2ccc3c(c2)OCCO3)cc1OC | 3480 (active)
COc1ccc(-c2cc(C(F)(F)F)nc(S(C)(=O)=O)n2)cc1OC | 4780 (active)
CCOc1ccccc1C1CC(c2ccccc2)Nc2nc(N)nn21 (centres undefined) | 3190
COc1ccc(CCN(C)C(=O)C2CCCN(Cc3ccc(OC)c(OC)c3)C2)cc1OC (centres undefined) | 2610
Oc1ccc(-c2csc(Nc3cccnc3)n2)cc1 | 3250 (active)
Cc1ccc(-c2nn(-c3ccccc3)cc2CN(Cc2ccccc2)C(=O)CCC(=O)O)o1 | 4080 (active)
COc1ccc(-n2c(Cc3cccn3C)nnc2SCC(=O)Nc2cc(C)cc(C)c2)cc1 | 2370
N#CCSc1nc2ccccc2c(=O)n1-c1ccccc1 | 4560 (active)
O=C(c1ccco1)N1CCN=C1SCc1cccc(Cl)c1 | 3200 (active)
CCn1cc(C(=O)NCC2COc3ccccc3O2)c2cc(OC)c(OC)cc2c1=O (centres undefined) | 2910
COc1ccc(-c2nnn(Cc3nc(N)nc(N4CCCCC4)n3)n2)cc1 | 3650 (active)
O/N=C(\c1ccc2c(c1)OCCO2)C1CCCCC1 | 2880 (active)
CCn1ncc(C2=NOC(C(=O)Nc3ccccc3C(=O)OC)C2)c1C (centres undefined) | 5220 (active)
C/C(=C\C(=O)c1ccccc1)Nc1cccc(O)c1 | 2540
O=S(=O)(c1cccs1)N1CCc2ccccc2C1 | 3530 (active)
CCOc1cc(C(=O)N2CCc3cc(OC)c(OC)cc3C2)ccc1OC(F)F | 11500 (active)
CCn1c(=N)c(S(=O)(=O)c2ccc(F)cc2)cc2c(=O)n3ccccc3nc21 | 5680 (active)
Cc1nn(-c2ccccc2)c2c1C(=O)NC(=O)C(C)(C)C2 | 3700 (active)
COc1cc(NC(=O)N2CCOCC2)cc(OC)c1 | 2540
N#Cc1nc(Cc2ccccc2)oc1NCCc1ccccc1 | 4280 (active)
COc1ccc(-c2nnc(SCC(=O)NC3CCCCC3)o2)cc1OC | 3200 (active)
